The record followed here is PubChem BioAssay (NCATS).

One assay deals with CRL-7250. The assay is described as follows: Cytotoxic Profiling of Annotated Libraries Using Quantitative High-Throughput Screening (AID 1296008). For max response: % is set by controls: 0 for no effect and ±100 for the full control effect. Note: potency is the fitted concentration of half-maximal effect. The following applies: Five cell lines viability, CellTiter-Glo ATP luminescence, 48-72 h; max response: hits give low values. In a few lines: (§1)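 Compounds were pin-transferred onto cells and incubated 48 or 72 hr at 37 degree Celsius, 95% humidity. CellTiter-Glo was added, plates sat 10 min at room temperature, then ATP-coupled luminescence was imaged as the viability read-out.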
Background: Cellular ATP, detected with luciferase, serves as a proxy for viable cell number.

In the next assay the test system is HEK293. The description is as above. The following applies: Five cell lines viability, CellTiter-Glo ATP luminescence, 48-72 h; max response: hits give low values. The method in brief:
as §1

Assay [1] relates to HaCat. Described as above. Conditions: Five cell lines viability, CellTiter-Glo ATP luminescence, 48-72 h; max response: hits give low values. In a few lines:
as §1

The next assay concerns KB-3-1. The assay is described as above. The following applies: Five cell lines viability, CellTiter-Glo ATP luminescence, 48-72 h; max response: hits give low values. The method in brief: as §1
Another assay deals with NIH3T3. The assay is described as above. Conditions: Five cell lines viability, CellTiter-Glo ATP luminescence, 48-72 h; max response: hits give low values. In a few lines: as §1
Assay [2] relates to HACAT. The assay is described as follows: qHTS assay to identify novel small-molecules to repurpose for Merkel cell carcinoma treatment (AID 1296009). The following applies: MCC and control cell lines, CellTiter-Glo viability, 72 h; at 44.8 µM (top of the series) unless noted. In a few lines: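 qHTS format: cells treated with library compounds in DMSO across 8 (NPC) or 11 (MIPE) concentrations. Readout after 72 hr at 37 degree celsius was CellTiter-Glo luminescence.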

Values joined by “and” are separate entries in the source; they are usually repeats but may differ in a detail not shown here. Identical values can stand only once. Records with an inconclusive call do not appear. A number with no mark means an inactive call. Active and inactive are the calls of the source. Calls come from the whole dose curve; as a rule, active = well fitted inhibition curve with a large enough effect; inconclusive = small, poorly fitted or top-dose-only effect; inactive = flat fitted curve, though single readings scatter.
Note: nearly all actives have a fitted effect of over 60% in size.

As for `C[C@@]1(c2cc(-c3cncnc3)c(F)cc2F)CCSC(N)=N1`, the max response was 3.38% and -17.5% in the assay with CRL-7250; 1.85% and -22.9% with HEK293; -8.12% and -24.8% with HaCat [1]; -3.27% in the assay with KB-3-1; -1.07% in the assay with NIH3T3. Also, the result in the assay on KB-3-1 and in the assay with NIH3T3 was inactive.

Consider `CCNC(=O)CCCC=CC[C@@H]1[C@H](C=CC(O)CCc2ccccc2)[C@@H](O)C[C@@H]1O` (stereo partly drawn), for which the max response was -10.2% in the assay on CRL-7250; -24.5% with HEK293; 4.63% in the assay with HaCat [1]; 9.82% in the assay with KB-3-1; -1.84% in the assay on NIH3T3.

Consider `CC(=O)Nc1cccc(-n2c(=O)n(C3CC3)c(=O)c3c(Nc4ccc(I)cc4F)n(C)c(=O)c(C)c32)c1`, for which the Potency with CRL-7250 was 0.164 µM (active); with HEK293, 11.8 µM (active); in the assay on HaCat [1], 3.32 µM (active) and 5.17 µM (active); in the assay on NIH3T3 it was 418 nM (active) and 259 nM (active). In the assay with KB-3-1, the max response was -5.06% and 7.25%.

With `CC(NCCc1ccc(O)cc1)C(O)c1ccc(O)cc1` (stereo not drawn), the max response with CRL-7250 was -0.502%; in the assay with HEK293, 3.14%; in the assay on HaCat [1], -0.381%; in the assay on KB-3-1 it was -1.97%. The molecule was called inactive in the assay with NIH3T3.

Consider `CC[C@H](C)C(=O)O[C@H]1C[C@H](O)C=C2C=C[C@H](C)[C@H](CC[C@@H](O)C[C@@H](O)CC(=O)O)[C@H]21`, for which the max response in the assay with CRL-7250 is -6.33%; with HEK293, 0.44%; in the assay on HaCat [1] it was -9.82%; in the assay with KB-3-1 it was 7.09% and -6.87%; with NIH3T3, -3.34%.

Regarding `COc1cccc(OC)c1-c1cc(C(=O)NC2(C(=O)O)C3CC4CC(C3)CC2C4)nn1-c1ccnc2cc(Cl)ccc12` (stereo not drawn), the max response was -4.21% in the assay with CRL-7250, -21.7% in the assay with HEK293 and -12% with HaCat [1]. Moreover, the call in the assay on KB-3-1 and in the assay with NIH3T3 was inactive.

Consider `O=S(=O)(O)c1ccc2cc(N=Nc3cc(S(=O)(=O)O)c4cccnc4c3O)ccc2c1`, for which the max response is -1.21% with CRL-7250; -8.8% and -0.547% in the assay with HEK293; -5.73% and 2.13% in the assay with HaCat [1]; -11.7% and -5.81% with KB-3-1; -3.13% and 2.59% in the assay on NIH3T3.

Take `Cc1cc(C(C)Nc2ccccc2)c2nc(N3CCOCC3)cc(=O)n2c1` (stereo not drawn): the max response in the assay on CRL-7250 was -10.1%; with HEK293 it was -5.74% and -23.1%; in the assay on HaCat [1], -24%. In addition, the molecule was called inactive in the assay on KB-3-1. The Potency with NIH3T3 was 4.61 µM (active).

Take `NCC1CCC(C(=O)O)CC1` (stereo not drawn): the max response in the assay on CRL-7250 was -3.04%; with HEK293, 2.93%; with KB-3-1 it was 7.37% and 2.9%; in the assay on NIH3T3, -3.72%. For the same molecule, the molecule was called inactive in the assay with HaCat [1] and with HACAT [2].

As for `COc1ccc(-c2cc(=O)c3c(O)cc(O[C@@H]4O[C@H](CO[C@@H]5O[C@@H](C)[C@H](O)[C@@H](O)[C@@H]5O)[C@@H](O)[C@H](O)[C@@H]4O)cc3o2)cc1O`, the max response in the assay on CRL-7250 is -4.94%; in the assay on KB-3-1, -0.879%. Besides, the molecule was called inactive in the assay on HEK293, in the assay with HaCat [1], in the assay with NIH3T3 and in the assay on HACAT [2].

As for `O=C(CC12CC3CC(CC(C3)C1)C2)Nc1cccc2nc(NCCNCCO)ccc12`, the max response in the assay with CRL-7250 is -13.8% and 3.99%; with HEK293, -37.5%; with KB-3-1 it was -12.7%. Besides, the molecule was classed as inactive with HaCat [1], in the assay on NIH3T3 and with HACAT [2].

`CC(C)=CCCC(C)=CCCC(C)=CCCC(C)=CCCC(C)=CCCC(C)=CCCC(C)=CCCC(C)=CCCC(C)=CCO`: the max response is 0.939% in the assay with CRL-7250; -3.76% in the assay with HEK293; 1.51% in the assay on HaCat [1]; 4.17% in the assay on KB-3-1; -3.52% with NIH3T3.

In the case of `C[C@H](CCC(=O)O)[C@H]1CC[C@H]2[C@H]3[C@@H](CC[C@]12C)[C@@]1(C)CC[C@@H](O)C[C@H]1C[C@@H]3O`, the results for the max response in the assay on CRL-7250, in the assay with KB-3-1 and in the assay with NIH3T3 were -2.21%, 0.163% and -1.17%, respectively. Also, the molecule was called inactive with HEK293, with HaCat [1] and in the assay with HACAT [2].

Take `CC1CNc2c(cccc2S(=O)(=O)N[C@@H](CCCN=C(N)N)C(=O)N2CC[C@@H](C)C[C@@H]2C(=O)O)C1` (stereo partly drawn): the molecule was classed as inactive in the assay on CRL-7250, with HEK293, with HaCat [1] and with HACAT [2]. Moreover, the max response with KB-3-1 was 9.69%; with NIH3T3, -2.95%.

Consider `COc1cc(F)c(C(C)C)cc1-c1ccc(C(F)(F)F)cc1CN1C(=O)O[C@H](c2cc(C(F)(F)F)cc(C(F)(F)F)c2)[C@@H]1C`, for which the call with CRL-7250 was inactive. The max response with HEK293 was 0.948%; with HaCat [1], 0.17%; in the assay with KB-3-1 it was -11.6%; in the assay with NIH3T3, 0.998%.

In the case of `Cc1ccc2c(=O)c3cccc(CC(=O)O)c3oc2c1C`, the figures for the max response with CRL-7250 and in the assay on HaCat [1] were -6.92% and -14.4%, respectively. The molecule was classed as inactive with HEK293, with KB-3-1 and with NIH3T3.

Consider `CC[C@H](NC(=O)[C@H](C)NC)C(=O)N1C[C@@H](O)C[C@H]1Cc1c(-c2[nH]c3cc(F)ccc3c2C[C@H]2C[C@H](O)CN2C(=O)[C@H](CC)NC(=O)[C@H](C)NC)[nH]c2cc(F)ccc12`, for which the outcome in the assay with CRL-7250, with HaCat [1], with KB-3-1, in the assay with NIH3T3 and in the assay on HACAT [2] was inactive. Further, the max response in the assay on HEK293 was 1%.
